Inconclusive results are not listed. A number with no mark means an inactive call. Calls follow the shape of the dose curve; as a rule, active = well fitted cell-killing curve with a large enough effect in the repeat runs; inconclusive = weak or mixed curves, or effect the other way; inactive = no such curve, though single readings can be large or run the other way.
Assay: qHTS assay to identify small molecule agonists of the RXR signaling pathway - cell viability counter screen (AID 1159529); also: nearly all actives have a fitted effect of over 50% in size
Settings: RXR-alpha-bla HEK293T viability, CellTiter-Glo, 16 h; series mostly up to 76.8 µM; activity change, negative = cytotoxicity: at the top concentration
From the text: National Center for Advancing Translational Sciences [NCATS]
NIH Chemical Genomics Center [NCGC]
U.S. Environmental Protection Agency [EPA]
National Institutes of Environmental Health Sciences [NIEHS]
National Toxicology Program [NTP]
U.S. Food and Drug Administration [FDA]
The Retinoid X receptor (RXR), a nuclear hormone receptor expressed in liver, spleen, placenta, epidermis, central nervous system. These receptors are able to form homo and heterodimers with other nuclear receptors and due to this heterodimerizing ability, RXR functions as master regulators producing diverse physiological effects. Three subtypes of RXR exist; alpha, beta and gamma. Retinoid X receptor alpha (RXR-alpha) has potential roles in metabolic signaling pathways, skin alopecia, dermal cysts, cardiac development, insulin sensitization etc. Therefore screening environmental chemicals on RXR-alpha signaling can be used for the studies focused on such therapeutic applications. For quantification of RXR-alpha ligands signaling, GeneBLAzer RXR alpha-UAS-bla HEK 293T (Life Technologies, Carlsbad, CA) cells containing a beta-lactamase reporter-gene under control of Retinoid X receptor-alpha response element were used to screen Tox21 10K library. The cytotoxicity of the Tox21 compound library against the RXR-alpha HEK 293T cell line was tested in parallel by measuring cell viability using CellTiter-Glo assay (Promega Corporation, Madison, WI) in the same wells.
Tox21 Assay Protocol Summary:
RXR-alpha HEK 293T cells were dispensed at 2,000 cells/6 uL of assay medium containing 2% charcoal-stripped FBS using a Multidrop Combi (ThermoFisher Scientific, Waltham, MA) dispenser. The assay was performed in black wall/clear-bottom 1536-well plates (Greiner Bio-One North America Inc. Monroe, NC). Tetraoctyl ammonium bromide was used as a positive control in the cytotoxicity screen. After the assay plates were incubated at 37 C and 5% CO2 for 5 hr, 23 nL of compounds dissolved in DMSO, positive control or DMSO only were transferred to the assay plate by a Pintool station (Kalypsys, San Diego, CA). The assay plates were incubated at 37 C and 5% CO2 for 16 hr. One uL of LiveBLAzer B/G FRET substrate (Life Technologies) was added using a Flying Reagent Dispenser (FRD) (Aurora Discovery, San Diego, CA) and the plates were incubated at room temperature for 2 hr. Fluorescence intensity (405 nm excitation, 460/530 nm emission) was measured using an Envision plate reader (PerkinElmer, Shelton, CT). For cytotoxicity, 4 uL/well of CellTiter-Glo reagent was added into the assay plates using an FRD. After 30 min incubation at room temperature, the luminescence intensity was measured using a ViewLux plate reader (PerkinElmer).
% is scaled to controls: 0 for no effect and ±100 for the full control effect.

SMILES | activity change, negative = cytotoxicity
[O-][N+](=Nc1ccccc1)c1ccccc1 | 4.46%
Nc1cc(C(Cl)=C(Cl)Cl)c(S(N)(=O)=O)cc1S(N)(=O)=O | 2.71% [at 35.3 µM]
O=C1OC(=O)c2cc([N+](=O)[O-])ccc21 | -1.14%
CCCC(=O)O[C@]1(C(=O)CCl)[C@@H](C)C[C@H]2[C@@H]3CCC4=CC(=O)C=C[C@]4(C)[C@@]3(F)C(=O)C[C@@]21C | -1.75% [at 35.3 µM]
Nc1ccc2cc(S(=O)(=O)O)ccc2c1 | 3.57%
CCN(CC)C(=O)c1ccc(O)c(OC)c1 | 7.4% [at 35.3 µM]
Cc1onc(-c2ccccc2)c1-c1ccc(S(N)(=O)=O)cc1 | 6.81% [at 35.3 µM]
COC(C(=O)O)c1ccccc1 (stereo not given) | -2.78%
O=C1CC2(CCCC2)CC(=O)N1 | 6.24% [at 35.3 µM]
CO | -3.56%
Cc1ccccc1C(=O)O | 12.5%
CC(C)CCOC(=O)CC(C)C | 3.57%
CC1CCN(CCCC(=O)c2ccc(F)cc2)CC1 | -6.02% [at 35.3 µM]
NC(=O)c1ncn([C@@H]2O[C@H](CO)[C@@H](O)[C@H]2O)c1N | 11.6% [at 35.3 µM]
OC/C=C/c1ccccc1 | -0.0991%
C1=C\CC/C=C\CC/C=C\CC/1 | 4.12%
O=C(O)CCNC(=O)c1ccc(N=Nc2ccc(O)c(C(=O)O)c2)cc1 | 5.69% [at 35.3 µM]
NCCNC(=O)c1ccc(Cl)cn1 | -2.68% [at 35.3 µM]
COc1cccc(Br)c1 | 14.5%
Cn1cnc2c(=O)[nH]c(N)nc21 | 0.969%

SMILES | activity change, negative = cytotoxicity
c1ccc(SCCSc2ccccc2)cc1 | -12.2%
CN(C)N=Nc1ccccc1 | -3.65%
CCCCCCCCN(C)CCCCCCCC | 6.59%
C=C(C)C(=O)NCCC[N+](C)(C)C | -0.416%
NC(=O)Nc1nc2ccccc2[nH]1 | -6.89%
CCOC(=O)Nc1ccc2c(c1)N(C(=O)CCN1CCOCC1)c1ccccc1S2 | -19.8% [at 35.3 µM]
CCCCCCOC(=O)CC(CC(=O)OCCCCCC)(OC(=O)CCC)C(=O)OCCCCCC | -3.78%
C=C(C)C1CC=C(C)C(O)C1 (stereo not given) | 13.6%
CCCC=O | 1.13%
C=C(C)C(=O)OCCC(C)OC(=O)C(=C)C (stereo not given) | 1.53%
CC1=CCC2C(C1)C2(C)C (stereo not given) | -18.7%
CC12CCC(CC1=O)C2(C)C (stereo not given) | 3.99%
CSc1nc(NC2CC2)nc(NC(C)(C)C)n1 | -1.93%
Nc1ccn(C2CO[C@H](CO)O2)c(=O)n1 (stereo not given in full) | -5.97% [at 35.3 µM]
CSc1ccc(C=O)cc1 | 5.39%
C=C(C)[C@@H]1CCC2=CC(=O)C[C@@H](C)[C@]2(C)C1 | -0.815%
CCCCCOC(=O)Nc1nc(=O)n([C@@H]2O[C@H](C)[C@@H](O)[C@H]2O)cc1F | 4.21% [at 35.3 µM]
O=C1C(CCS(=O)c2ccccc2)C(=O)N(c2ccccc2)N1c1ccccc1 (stereo not given) | -8.78% [at 35.3 µM]
Cc1c(F)cc2c(=O)c(C(=O)O)cn3c2c1CCC3C (stereo not given) | -1.44% [at 35.3 µM]
CN(C)CCOC(c1ccc(Cl)cc1)c1ccccn1 (stereo not given) | -16.6% [at 35.3 µM]

Reference: PubChem BioAssay (Tox21)
